# Measured values from PubChem BioAssay (NCATS).
# A number with no mark means an inactive call. Results filed as inconclusive are left out. Entries that show only a call come without a potency. Active and inactive are the calls of the source. Calls come from the whole dose curve; as a rule, active = well fitted curve in the direction sought with a large enough effect; inconclusive = small, poorly fitted or top-dose-only effect, or another doubt; inactive = no such curve, though single readings can be large; an effect the other way counts as inactive or inconclusive.
# Key:
# [1] = biological target: Glutathione peroxidase 1 (Homo sapiens) (UniProt P07203); assay: Primary qHTS Assay for Inhibitors of Recombinant Selenoprotein Glutathione Peroxidase 1 (GPX1) (AID 1845191); note: nearly all actives have a fitted effect of over 65% in size
# Chain of Glutathione peroxidase 1 (Homo sapiens) (P07203 whole entry, looked up): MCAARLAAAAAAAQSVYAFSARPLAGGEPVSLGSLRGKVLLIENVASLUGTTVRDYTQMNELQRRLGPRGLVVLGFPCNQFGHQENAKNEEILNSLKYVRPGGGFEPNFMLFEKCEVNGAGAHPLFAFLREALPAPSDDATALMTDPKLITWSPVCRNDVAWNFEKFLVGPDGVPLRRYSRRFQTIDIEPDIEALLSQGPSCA
# Summary of the method: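 10 nM GPX1 + cpd, 30 min RT; start w/ 1 mM GSH, 0.5 mM cumene hydroperoxide, 0.5 mM NADPH, 100 nM GR, 0.01% BSA; buffer 50 mM Tris-HCl pH 7.5, 2 mM EDTA, 150 mM NaCl; Fl 340/450, 0 & 15 min.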
# [2] = Quantitative High-Throughput drug screen in 47 multiple myeloma cell lines against the NCATS MIPE library collection: FR4_PLB cell viability assay (AID 1918924; note: nearly all actives have a fitted effect of over 35% in size; note: potency is the fitted concentration of half-maximal effect)
# Summary of the method: (§1)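 Primary qHTS used for cherry-picking: cells at 500/well, library compounds for 48 h (37C, 5% CO2), luminescent ATP assay.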
# [3] = Quantitative High-Throughput drug screen in 47 multiple myeloma cell lines against the NCATS MIPE library collection: AMO1_DSMZ cell viability assay (AID 1918927; note: nearly all actives have a fitted effect of over 30% in size; note: potency is the fitted concentration of half-maximal effect)
# Summary of the method: (§2)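 Luminescent ATP measurement with CellTiter-Glo gives viability, scaled between DMSO-only wells (100%) and media-only wells (0%). Cells, 500 per well, faced library compounds for 48 hours at 37C.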
# [4] = Quantitative High-Throughput drug screen in 47 multiple myeloma cell lines against the NCATS MIPE library collection: ARP1_JJKsccF8 cell viability assay (AID 1918928; note: nearly all actives have a fitted effect of over 40% in size; note: potency is the fitted concentration of half-maximal effect)
# Summary of the method: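 Myeloma cells at 500 per well in 1536-well format treated with MIPE 4.0 library by pin transfer for 48 h at 37C, 5% CO2. Viability from ATP luminescence (CellTiter-Glo), normalized to DMSO (100%) and media-only (0%) wells.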
# [5] = Quantitative High-Throughput drug screen in 47 multiple myeloma cell lines against the NCATS MIPE library collection: Karpas620_DSMZ cell viability assay (AID 1918959); note: nearly all actives have a fitted effect of over 30% in size; note: potency is the fitted concentration of half-maximal effect
# Summary of the method: as §1
# [6] = biological target: Luciferin 4-monooxygenase (Photinus pyralis) (UniProt P08659); assay: Primary firefly luciferase (FLuc) qHTS assay for identification of artifact compounds. (AID 1845220); note: nearly all actives have a fitted effect of over 60% in size
# Summary of the method: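 Cell-free, 1536-well qHTS. Buffer pH 7.6 with 0.01% Tween-20 and 0.05% BSA; 10 uM D-luciferin, 10 uM ATP; 10 nM P. pyralis luciferase; luminescence after 5 min.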
# [7] = Primary fluorescence-based thiol-reactive (MSTI) qHTS assay for identification of artifact compounds. (AID 1845221);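 note: series mostly up to about 54 µM; thiol-reactive compounds lower the probe fluorescence signal; nearly all actives have a fitted effect of over 65% in size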
# Summary of the method: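 Thiol-reactive compounds detected by quenching of 4 uM MSTI fluorescence (525/598 nm) after 1 h room-temperature dark incubation in PBS pH 7.4, 2% DMSO. qHTS titration; percent inhibition Hill-fitted against Acetyl-MSTI/MSTI controls.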
# [8] = tested on: Nanoluciferase (engineered Oplophorus gracilirostris luciferase); assay: Primary Nanoluciferase (NLuc) qHTS assay for identification of artifact compounds. (AID 1845222); note: series mostly up to about 54 µM
# Summary of the method: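 Compounds are pinned into diluted (1:55) conditioned medium of NLuc-expressing S16 cells and held 15 min at room temperature protected from light. Nano-Glo substrate follows, and luminescence is read 5 min later.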
# [9] = Primary redox qHTS assay for identification of artifact compounds. (AID 1845223)
# Summary of the method: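 Amplex Red (25 uM) and HRP (250 mU/mL) in HBSS, with compounds for 15 min, then 250 uM DTT for 30 min, room temperature, dark. Fluorescence 525/598 nm read; normalized to DMSO and 10 uM DA3003; Hill fit.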
# [10] = Quantitative High-Throughput drug screen in 47 multiple myeloma cell lines against the NCATS MIPE library collection: EJM_DSMZ cell viability assay (AID 1918926; note: nearly all actives have a fitted effect of over 30% in size; note: potency is the fitted concentration of half-maximal effect)
# Summary of the method: as §2
# [11] = Quantitative High-Throughput drug screen in 47 multiple myeloma cell lines against the NCATS MIPE library collection: ARD_JJKsccE7 cell viability assay (AID 1918929; note: potency is the fitted concentration of half-maximal effect)
# Summary of the method: as §2
# [12] = Quantitative High-Throughput drug screen in 47 multiple myeloma cell lines against the NCATS MIPE library collection: Delta47_JCRB cell viability assay (AID 1918925; note: nearly all actives have a fitted effect of over 45% in size; note: potency is the fitted concentration of half-maximal effect)
# Summary of the method: as §2
SMILES,Potency [1],Potency [2],Potency [3],Potency [4],Potency [5],Potency [6],Potency [7],outcome [8],Potency [9],Potency [10],Potency [11],Potency [12],outcome [1]
C[C@H]1COc2c(N3CCN(C)CC3)c(F)cc3c(=O)c(C(=O)O)cn1c23,inactive,inactive,inactive,inactive,inactive,,,,,,,,
Oc1cc(-c2nc(-c3ccccc3)[nH]c2-c2ccncc2)ccc1Cl,inactive,,5.26 µM (active),14.8 µM (active),5.9 µM (active),inactive,inactive,inactive,inactive,18.7 µM (active),5.9 µM (active),,
C=CC(=O)N1CCc2ccc(-n3c(=O)ccc4cnc5ccc(-c6cnn(C)c6)cc5c43)cc21,inactive,1.66 µM (active),2.96 µM (active),1.05 µM (active),,,,,,3.72 µM (active),0.833 µM (active),0.935 µM (active),
Cc1ncc(-c2ccnc(Nc3ccc(S(C)(=O)=O)cc3)n2)n1C(C)C,inactive,2.64 µM (active),2.09 µM (active),2.96 µM (active),3.72 µM (active),inactive,inactive,inactive,inactive,2.96 µM (active),,2.35 µM (active),
CCCCOc1ccc(C(=O)Nc2ccc(F)cc2F)cc1,inactive,,,inactive,inactive,inactive,inactive,inactive,inactive,inactive,inactive,inactive,
COC(=O)C1C2CC3c4[nH]c5cc(OC)ccc5c4CCN3CC2CC(OC(=O)c2cc(OC)c(OC)c(OC)c2)C1OC (stereo not drawn),inactive,3.72 µM (active),,,23.5 µM (active),,,,,,20.9 µM (active),,
CCCCC(=O)O[C@]1(C(=O)CO)[C@@H](C)C[C@H]2[C@@H]3CCC4=CC(=O)C=C[C@]4(C)[C@@]3(F)[C@@H](O)C[C@@]21C,inactive,inactive,inactive,,inactive,,,,,inactive,,,
Cc1ccccc1C(=O)Nc1ccc(C(=O)N2CCCC(O)c3cc(Cl)ccc32)c(C)c1 (stereo not drawn),inactive,inactive,,inactive,inactive,inactive,inactive,inactive,inactive,20.9 µM (active),,inactive,
C=C(C)[C@@H]1CC[C@]2(C)CC[C@]3(C)[C@H](CC[C@@H]4[C@@]5(C)CC[C@H](O)C(C)(C)[C@H]5CC[C@]43C)[C@@H]12,inactive,inactive,inactive,,inactive,,,,,inactive,,inactive,
CCOC(=O)C=C[C@H](C[C@@H]1CCNC1=O)NC(=O)[C@@H](CC(=O)[C@@H](NC(=O)c1cc(C)on1)C(C)C)Cc1ccc(F)cc1,inactive,,,inactive,inactive,,,,,inactive,inactive,inactive,
Nc1nc(N)c2nc(-c3cccc(O)c3)c(-c3cccc(O)c3)nc2n1,inactive,10.5 µM (active),7.43 µM (active),20.9 µM (active),11.8 µM (active),,,,,18.7 µM (active),8.33 µM (active),5.9 µM (active),
O=C(CCCCCCC(=O)Nc1cccnc1)NO,inactive,2.35 µM (active),2.35 µM (active),2.35 µM (active),7.43 µM (active),,,,,7.43 µM (active),3.32 µM (active),2.96 µM (active),
O=[N+]([O-])c1cn2c(n1)OC[C@@H](OCc1ccc(OC(F)(F)F)cc1)C2,inactive,inactive,,inactive,inactive,,,,,inactive,inactive,inactive,
C[C@H](NC(=O)Cc1cc(F)cc(F)c1)C(=O)N[C@H](C(=O)OC(C)(C)C)c1ccccc1,inactive,inactive,inactive,inactive,inactive,,,,,inactive,inactive,inactive,
CCOC(=O)C1=C(C)NC(=S)NC1c1cccc(O)c1 (stereo not drawn),inactive,0.0187 µM (active),,0.105 µM (active),,,,,,0.0469 µM (active),,0.0166 µM (active),
NC(=O)Nc1cc(-c2ccc(CN3CCOCC3)cc2)sc1C(N)=O,inactive,18.7 µM (active),2.96 µM (active),18.7 µM (active),6.62 µM (active),,,,,20.9 µM (active),0.935 µM (active),,
Cn1cc(C[C@@H](N)C(=O)O)c2ccccc21,,inactive,inactive,inactive,inactive,,,,,inactive,,inactive,inactive [at 9.52 µM]
Cn1cc(-c2ccc3ncc(Cc4ccc5ncccc5c4)n3n2)cn1,inactive,,14.8 µM (active),inactive,inactive,inactive,inactive,inactive,inactive,inactive,,,

SMILES,Potency [1],Potency [2],Potency [3],Potency [4],Potency [5],Potency [6],Potency [7],outcome [8],Potency [9],Potency [10],Potency [11],Potency [12],outcome [1]
O=C1NCCc2[nH]c(-c3ccncc3)cc21,inactive,1.87 µM (active),1.66 µM (active),5.9 µM (active),2.35 µM (active),,,,,1.87 µM (active),,,
CC(C)Oc1ccc(C(=O)N[C@H](CNC(=O)CN(C)C)Cc2ccc(-c3cn4cccc([C@H](C)O)c4n3)cc2)cc1Cl,inactive,0.148 µM (active),0.332 µM (active),0.935 µM (active),0.187 µM (active),,,,,,0.264 µM (active),,
CCCCCCCCCCCCc1ccc(S(=O)(=O)Nc2nncs2)cc1,inactive,inactive,,inactive,inactive,,,,,,,0.935 µM (active),
O=C(Nc1nnc(-c2ccco2)o1)c1cc(-c2ccccc2)nc2ccccc12,inactive,23.5 µM (active),9.35 µM (active),,20.9 µM (active),,,,,,18.7 µM (active),18.7 µM (active),
N#CNC(=NCCCCCCOc1ccc(Cl)cc1)Nc1ccncc1,inactive,20.9 µM (active),0.0187 µM (active),0.0066 µM (active),0.0019 µM (active),,,,,16.6 µM (active),0.0469 µM (active),18.7 µM (active),
CCNC(=O)c1cc2c(-c3cc(OCCN4CCCC4)c(Cl)cc3Cl)nc(N)nc2s1,inactive,1.48 µM (active),0.935 µM (active),1.66 µM (active),1.05 µM (active),,,,,2.09 µM (active),0.526 µM (active),,
O=c1c(O)c(-c2ccc(O)c(O)c2)oc2cc(O)ccc12,inactive,20.9 µM (active),10.5 µM (active),20.9 µM (active),,,,,,20.9 µM (active),,11.8 µM (active),
NC1=N[C@H]2[C@H](CS[C@H]2CCCCC(=O)O)N1,inactive,inactive,inactive,inactive,,,,,,inactive,,,
Oc1ccc([C@@H]2Oc3ccc(O)cc3[C@@H]3CCC[C@@H]32)cc1,inactive,,inactive,23.5 µM (active),inactive,inactive,inactive,inactive,inactive,,inactive,,
OCCNC1CCCc2c1[nH]c1ccc(-c3ccccc3)cc21 (stereo not drawn),inactive,18.7 µM (active),,,23.5 µM (active),inactive,inactive,inactive,inactive,,26.4 µM (active),10.5 µM (active),
CCc1nc(-c2cccc(C)c2)c(-c2ccnc(NC(=O)c3ccccc3)c2)s1,inactive,18.7 µM (active),18.7 µM (active),11.8 µM (active),3.32 µM (active),inactive,inactive,inactive,inactive,16.6 µM (active),,,
O=S(=O)(O)CCSSCCS(=O)(=O)O,inactive,inactive,,inactive,inactive,,,,,inactive,inactive,inactive,
CCCc1nc(C(C)(C)O)c(C(=O)O)n1Cc1ccc(-c2ccccc2-c2nn[nH]n2)cc1,inactive,inactive,inactive,inactive,inactive,,,,,,,,
COc1cc([C@@H]2c3cc4c(cc3[C@H](O)[C@H]3COC(=O)[C@@H]23)OCO4)cc(OC)c1OC,inactive,0.0296 µM (active),0.0264 µM (active),0.0526 µM (active),,,,,,0.59 µM (active),0.059 µM (active),0.166 µM (active),
COc1cc(OC)c(NC(=O)Nc2cc(C)on2)cc1Cl,inactive,inactive,inactive,inactive,inactive,,,,,,,inactive,
Cn1cnc2c(F)c(Nc3ccc(Br)cc3F)c(C(=O)NOCCO)cc21,inactive,,1.05 µM (active),inactive,,inactive,inactive,inactive,inactive,inactive,,inactive,
C[N+](C)([O-])CCNc1ccc(NCC[N+](C)(C)[O-])c2c1C(=O)c1c(O)ccc(O)c1C2=O,inactive,inactive,,inactive,inactive,,,,,,,,
